The results in this text go back to the antibiotic and cytotoxicity screens of Wong et al. (2023).

Molecules are shown by their SMILES. In all, about 39,000 compounds went through this assay and about 3,300 (8.5%) were called active. The sample as a whole holds a higher share of actives than the screen did.

The test system of this assay is HepG2. In words: cytotoxicity call (relative viability < 0.9). The note with it: 10 µM.
Take `C[C@H](NC(=O)C[C@H]1C[C@@H]2c3cc(NC(=O)Nc4ccc(C(F)(F)F)cc4)ccc3O[C@@H]2[C@@H](CO)O1)c1ccccc1`: the cytotoxicity call was “inactive”.

Take `C[C@@H]1CN([C@H](C)CO)S(=O)(=O)c2ccc(C#Cc3ccncc3)cc2O[C@H]1CN(C)S(=O)(=O)c1ccccc1`: the cytotoxicity call is “active”.

Turning to `CC(=O)Nc1ncc(CN2CCOCC2)s1`, the cytotoxicity call is “inactive”.

As to `CC(C)c1c(O)ccc2c1CCC1C(C)(C=O)CCCC21C` (stereo not drawn), the cytotoxicity call was “inactive”.

Regarding `COC(=O)c1ccc(Cn2cc(C(=O)NO)nn2)o1`, the cytotoxicity call was “inactive”.

Regarding `COc1ccc(S(=O)(=O)N(C)C[C@H]2OCCCC[C@@H](C)Oc3ccc(NC(=O)Nc4c(C)noc4C)cc3C(=O)N([C@H](C)CO)C[C@@H]2C)cc1`, the cytotoxicity call was “inactive”.

As for `O=C(Cc1ccccn1)NCC[C@H]1CC[C@H](NC(=O)CN2CCOCC2)[C@H](CO)O1`, the cytotoxicity call was “inactive”.

In the case of `Cc1ccc(S(=O)(=O)N(C)C[C@@H]2Oc3c(NC(=O)Nc4ccc(C(F)(F)F)cc4)cccc3C(=O)N([C@@H](C)CO)C[C@H]2C)cc1`, the cytotoxicity call is “inactive”.

In the case of `O=C(NCCN1CCOCC1)c1ccc(Cl)c(S(=O)(=O)N2CCOCC2)c1`, the cytotoxicity call is “inactive”.

For `COc1ccc(S(=O)(=O)N(C)C[C@H]2Oc3ccc(NC(=O)C4CC4)cc3C(=O)N([C@@H](C)CO)C[C@@H]2C)cc1`, the cytotoxicity call is “active”.

With `CCC(=O)Nc1ccc2ccccc2c1`, the cytotoxicity call was “inactive”.

Turning to `O=C(C[C@@H]1CC[C@@H]2[C@H](COC[C@@H](O)CN2S(=O)(=O)c2ccccc2)O1)NCCN1CCCCC1`, the cytotoxicity call is “inactive”.

Regarding `CC(=O)OC(C)C[N+](C)(C)C.[Cl-]` (stereo not drawn), the cytotoxicity call was “active”.

Regarding `CC(=O)n1cc([C@@H]2C=C(C(=O)N3CCN(Cc4ccc5c(c4)OCO5)CC3)O[C@H](OCc3ccc(COC(=O)NCCCCCC(=O)NO)cc3)C2)c2ccccc21`, the cytotoxicity call is “inactive”.

In the case of `COc1ccccc1C#Cc1cnc2c(c1)C(=O)N([C@H](C)CO)C[C@@H](C)[C@@H](CN(C)S(=O)(=O)c1cn(C)cn1)O2`, the cytotoxicity call is “inactive”.

Turning to `CC(C)CC#Cc1ccc2c(c1)O[C@H](CN(C)Cc1cncnc1)[C@@H](C)CN([C@H](C)CO)S2(=O)=O`, the cytotoxicity call is “inactive”.

Turning to `CCC(C)C1OC2(C=CC1C)CC1CC(CC=C(C)C(OC3CC(OC)C(OC4CC(OC)C(NC(C)=O)C(C)O4)C(C)O3)C(C)C=CC=C3COC4C(O)C(C)=CC(C(=O)O1)C34O)O2` (stereo not drawn), the cytotoxicity call was “inactive”.

In the case of `COc1ccc(C(=O)O)c(O)c1OC`, the cytotoxicity call is “inactive”.

As for `C[C@H]1CN([C@@H](C)CO)C(=O)Cc2cc(NS(C)(=O)=O)ccc2O[C@@H]1CN(C)C(=O)Nc1ccccc1`, the cytotoxicity call is “inactive”.

Take `C=CC1=C(C(=O)O)N2C(=O)[C@@H](NC(=O)/C(=N\OCC(=O)O)c3csc(N)n3)[C@H]2SC1`: the cytotoxicity call was “inactive”.

For `C[C@@H]1CCCCO[C@@H](CN(C)C(=O)C2CCCCC2)[C@@H](C)CN([C@@H](C)CO)C(=O)c2cc(NS(=O)(=O)c3ccc(F)cc3)ccc2O1`, the cytotoxicity call is “inactive”.

As to `O=C(CCCCC(=O)N/N=C/c1cc(I)cc(I)c1O)NO`, the cytotoxicity call was “inactive”.

Take `C[C@H]1CN([C@@H](C)CO)C(=O)c2cccc(NC(=O)Nc3ccc(C(F)(F)F)cc3)c2O[C@H]1CN(C)CC1CCCCC1`: the cytotoxicity call was “active”.

`COc1cc(CN2CCC(C(=O)N[C@@H](c3ccc(F)cc3)c3ccc4ccccc4n3)CC2)cc(OC)c1`: the cytotoxicity call is “active”.

On to `Cn1cncc1[C@@](N)(c1ccc(Cl)cc1)c1ccc2c(c1)c(-c1cccc(Cl)c1)cc(=O)n2C`, for which the cytotoxicity call was “active”.

Regarding `COc1ccc(NC(=O)N(C)C[C@H]2Oc3ccc(NC(=O)CCN4CCOCC4)cc3CC(=O)N([C@H](C)CO)C[C@H]2C)cc1`, the cytotoxicity call is “inactive”.

Turning to `CN1C(=O)[C@@H]2CN(c3ncccn3)C[C@@H]2C12CCN(S(C)(=O)=O)CC2`, the cytotoxicity call was “inactive”.

As to `C[C@@H](O)C#Cc1ccc2c(c1)O[C@H](CN(C)C(=O)c1ccncc1)[C@@H](C)CN([C@@H](C)CO)S2(=O)=O`, the cytotoxicity call is “inactive”.

As to `C[C@H](N)CCCP(=O)(O)O`, the cytotoxicity call was “inactive”.

In the case of `O=C(C[C@@H]1C=C[C@@H](NC(=O)C2CC2)[C@H](CO)O1)NCCCN1CCOCC1`, the cytotoxicity call was “inactive”.

Consider `O=C(CCCCCNC(=O)OCc1ccc(CO[C@H]2C[C@@H](C3CCCCC3)C=C(C(=O)N3CCN(Cc4ccccc4)CC3)O2)cc1)NO`, for which the cytotoxicity call was “inactive”.

As for `Cc1ccc(S(=O)(=O)Nc2ccc3c(c2)C(=O)N([C@H](C)CO)C[C@H](C)[C@H](CN(C)Cc2ccc(C(F)(F)F)cc2)OCCCC[C@@H](C)O3)cc1`, the cytotoxicity call was “active”.

As to `COc1ccc(cc1)S(=O)(=O)N1CC[C@]2(CC1)CN([C@@H](CO)c1c2c2ccc(cc2n1C)OC)C(=O)CN(C)C`, the cytotoxicity call was “inactive”.

`Cc1ccc(S(=O)(=O)Nc2ccc3c(c2)CC(=O)N([C@@H](C)CO)C[C@H](C)[C@H](CN(C)S(=O)(=O)c2cccs2)O3)cc1`: the cytotoxicity call was “inactive”.

On to `CC(C)(C(=O)O)c1ccc(C(O)CCCN2CCC(C(O)(c3ccccc3)c3ccccc3)CC2)cc1.Cl` (stereo not drawn), for which the cytotoxicity call is “inactive”.

`O=C(/C=C/c1ccc(CNc2ccc([C@H]3O[C@@H](CSc4ccncc4)C[C@H](c4ccccc4)O3)cc2)cc1)NO`: the cytotoxicity call was “active”.

Take `COc1ccc(NC(=O)O[C@H]2[C@H](OC(=O)Nc3ccccc3-c3ccccc3)[C@H](OC(=O)Nc3ccccc3-c3ccccc3)[C@@H](OC)O[C@@H]2CO)cc1`: the cytotoxicity call was “inactive”.

For the molecule `C[C@@H]1CN([C@H](C)CO)C(=O)c2cc(NC(=O)Nc3ccc4c(c3)OCO4)ccc2O[C@@H](C)CCCCO[C@H]1CN(C)Cc1ccc2c(c1)OCO2`, the cytotoxicity call is “inactive”.

As to `COc1ccc([Si](C)(C)[C@@H]2[C@@H](CCO)O[C@]3(C(=O)N(Cc4cccc(N5C(=O)c6cccc7cccc5c67)c4)c4ccccc43)[C@H]2C)cc1`, the cytotoxicity call is “active”.

Regarding `COc1ccc(NC(=O)Nc2ccc3c(c2)C(=O)N([C@@H](C)CO)C[C@@H](C)[C@@H](CN(C)Cc2ccc(Oc4ccccc4)cc2)O3)cc1`, the cytotoxicity call was “active”.

`CN1CCN(C(=O)C[C@@H]2CC[C@H]3[C@H](COc4ccc(NC(=O)c5cscn5)cc4C(=O)N3C)O2)CC1`: the cytotoxicity call was “inactive”.

Consider `C[C@@H]1CN([C@H](C)CO)C(=O)c2cc(NC(=O)Nc3ccc4c(c3)OCO4)ccc2O[C@H]1CN(C)Cc1ccc(C(F)(F)F)cc1`, for which the cytotoxicity call is “inactive”.

Consider `CN1CCN(C(=O)C[C@H]2CC[C@@H]3[C@H](COC[C@H](O)CN3C(=O)C3CC3)O2)CC1`, for which the cytotoxicity call was “inactive”.

As for `COC(=O)c1ccc(O)cc1`, the cytotoxicity call was “inactive”.

For `C[C@@H]1CN([C@@H](C)CO)C(=O)c2cc(NC(=O)C3CCCCC3)ccc2O[C@@H](C)CCCCO[C@@H]1CN(C)Cc1ccccc1`, the cytotoxicity call is “inactive”.

For the molecule `C[C@H](CO)N1C[C@H](C)[C@H](CN(C)Cc2ccc(Oc3ccccc3)cc2)Oc2c(NC(=O)CCCCCC(=O)Nc3ccccc3N)cccc2C1=O`, the cytotoxicity call was “inactive”.

On to `COc1ccc(CN(C)C[C@@H]2Oc3ccc(NC(=O)Nc4cccc5ccccc45)cc3C(=O)N([C@@H](C)CO)C[C@H]2C)cc1`, for which the cytotoxicity call was “inactive”.

For the molecule `CC(=O)N(O)CCCCNC(=O)CCC(=O)N(O)CCCCCNC(=O)CCC(=O)N(O)CCCCCN`, the cytotoxicity call was “inactive”.
